GLP1R inv ag: acts as inverse agonist at human GLP-1 receptor | HEK293 GLP-1R CRE-luciferase, luminescence, 24 h; GLP-1R form is constitutively active | Potency, µM (top dose mostly 38.3 µM), for the others: top-dose activity change, negative = inhibition, actives largely listed as inhibitors | 1.6% of 410,000 active; further: potency means the concentration at half of the fitted maximal effect; on the % scale 0 is the no-effect control and ±100 the full control effect; nearly all actives have a fitted effect of over 55% in size
Target sequence (P43220 whole entry, looked up): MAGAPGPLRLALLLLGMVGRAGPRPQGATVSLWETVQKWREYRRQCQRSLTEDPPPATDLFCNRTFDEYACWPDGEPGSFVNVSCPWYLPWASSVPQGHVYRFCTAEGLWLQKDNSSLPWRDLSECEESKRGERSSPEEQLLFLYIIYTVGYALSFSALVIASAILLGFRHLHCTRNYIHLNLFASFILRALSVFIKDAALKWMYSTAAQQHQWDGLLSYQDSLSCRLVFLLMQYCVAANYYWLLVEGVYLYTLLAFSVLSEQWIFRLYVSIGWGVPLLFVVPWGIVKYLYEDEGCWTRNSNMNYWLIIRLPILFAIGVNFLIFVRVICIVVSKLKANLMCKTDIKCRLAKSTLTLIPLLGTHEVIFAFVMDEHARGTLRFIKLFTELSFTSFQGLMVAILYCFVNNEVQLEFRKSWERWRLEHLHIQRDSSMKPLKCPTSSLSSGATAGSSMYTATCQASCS
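qHTS in 1536-well format: reporter HEK293 cells expressing constitutive GLP-1R activity in DMEM + 10% Nu serum, 24 hr with compounds at 37 deg C, luminescence read after 12 min with detection reagent.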
GLP1R ag: activates the human GLP-1 receptor. 0.007% of 380,000 active. Potency, µM (doses to about 45.6 µM), inactives show at the highest dose activation, hits mostly activators. P43220. HEK293 GLP-1R CRE-luciferase, luminescence, 4-6 h; cells express a hypersensitive GLP-1R form. AID 624172; further: potency means the concentration at half of the fitted maximal effect; % of control where 0% means no effect
ClpP mod: qHTS Assay for Activators of ClpP; 1.9% of 340,000 active; purified B. subtilis ClpP, FRET peptide cleavage, 20 min; Potency, µM (highest dose often 57.5 µM), for the others: top-dose activity change, negative = active; active means well fitted falling curve with a large enough effect; inconclusive means small, poorly fitted or top-dose-only effect; inactive means no such curve, though single readings can be large or run the other way; further: potency means the concentration at half of the fitted maximal effect; the source files actives as falling curves though it sought activators and does not explain the sign; nearly all actives have a fitted effect of over 65% in size
Target sequence (P80244 whole entry, looked up): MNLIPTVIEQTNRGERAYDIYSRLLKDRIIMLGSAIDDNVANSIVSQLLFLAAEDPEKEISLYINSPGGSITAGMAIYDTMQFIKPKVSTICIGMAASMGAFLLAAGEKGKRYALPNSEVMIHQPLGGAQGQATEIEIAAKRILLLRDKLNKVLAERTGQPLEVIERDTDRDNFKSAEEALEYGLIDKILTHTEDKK
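Purified B. subtilis ClpP, 10 microg/mL final in Tris/HCl pH8 with KCl, BSA, glycerol and Tween-20, cleaved an Abz/nitrotyrosine-quenched decapeptide. Fluorescence (ex 320, em 430) was read at 0 and 20 min at room temperature. Delta was normalized to 5.8 microM ADEP and DMSO/no-enzyme controls.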
GLP1R cytotox: cytotoxic in the GLP-1 receptor inverse agonist counter-screen; HEK293 cAMP-luciferase reporter cells, luminescence, 24 h; Potency, µM (titrated, usually from 38.3 µM), without a hit: top-dose activity change, negative = inhibition, hits mostly inhibitors; 0.13% of 410,000 active; AID 624418;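 further: loss of luciferase light is scored as toxicity; potency means the concentration at half of the fitted maximal effect; on the % scale 0 is the no-effect control and ±100 the full control effect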
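MLSMR compounds, 24 hr on cells at 37 deg C/5% CO2; luminescence after luciferase reagent (12 min RT). Inhibition counted as the undesired cytotoxic outcome.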
LDHA inh: LDHA (human) enzyme inhibition; purified LDHA, NADH/diaphorase-resazurin fluorescence; active compounds read low; activity change, % (values are at about 110 or 230 µM); 0.15% of 480,000 active; AID 1347041; in the data active means activity change below about -30%; inconclusive means mostly about -25% to -30%;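 further: plate controls were DMSO wells for no effect and wells without enzyme for full effect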
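Resorufin fluorescence (ex540/em590), read at 0 and 20 min after diaphorase/resazurin addition, reports the NADH left after a 5 min room-temperature reaction of 2 nM human LDH5 with 0.06 mM NADH and 0.2 mM pyruvate.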
p53 reactivator: re-activators of mutant p53; H1299 p53-A138V BP100-luciferase reporter, luminescence, 24 h; Potency, µM (highest dose often 92.2 µM), for inactives: at the highest dose activity change, positive = activation, actives largely listed as activators; 0.063% of 320,000 active; AID 504706; further: potency means the concentration at half of the fitted maximal effect; % of control where 0% means no effect; nearly all actives have a fitted effect of over 45% in size
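p53-null H1299 cells stably carrying temperature-sensitive p53-A138V and a BP100-luciferase reporter were pinned with compounds (4-point, 1:5 series) and held 24 hrs at 37 deg C. Luminescence was read 10 min after detection reagent.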
* hit, by the source's call; i = inactive; u = inconclusive; x = no result given. Sampled rows, rich in hits. Any-hit rate of the full collection: about 2.9%. Unless noted, the call rests on the fitted dose curve; in most records, active means well fitted curve in the direction sought with a large enough effect; inconclusive means small, poorly fitted or top-dose-only effect, or another doubt; inactive means no such curve, though single readings can be large; an effect the other way counts as inactive or inconclusive.

SMILES	GLP1R inv ag	GLP1R ag	ClpP mod	GLP1R cytotox	LDHA inh	p53 reactivator
CCN1C=C(C(=O)OC)C(c2cccc(C)c2)C(C(=O)OC)=C1	-15%	2%	6.3µM*	i	2	-7%
COc1ccc2nc(SCc3ccccc3C)nc(C)c2c1	29%	2%	7.1µM*	41%	-7	u
N/C(Cc1ccc(Cl)cc1)=N\OC(=O)c1ccc2ccccc2c1	7.9µM*	u	-8%	u	-5	u
O=C(c1cc(COc2ccc(F)cc2Cl)on1)N1CCN(C2CCCCC2)C(=O)C1	10µM*	11%	1%	-11%	-7	-4%
CCOc1ccc(CCNC(=O)CN2C(=O)C(CC)Oc3ccccc32)cc1OCC (configuration not stated)	-10%	x	-2%	-8%	-8	x
Cc1ccc(CCNC(=O)c2sc3ncccc3c2-n2c(C)ccc2C)cc1	11µM*	x	-27%	-5%	-2	x
Cc1cccc(C(=O)C2CCN(S(=O)(=O)c3ccc(C(=O)O)cc3)CC2)c1	13%	3%	x	-23%	-3	-4%
CC(C)OCCCNC(=O)CN1C(=O)c2cccc3cccc1c23	3%	0%	-5%	46%	7	u
CCOC(=O)C1=C(C)n2c(s/c(=C/c3cccc([N+](=O)[O-])c3)c2=O)=NC1c1ccc(O)c(OC)c1 (configuration not stated)	0%	9%	-3%	2%	-8	-6%
CCN(CC)CCNC(=S)NC(=O)c1cn(-c2ccccc2)nc1-c1ccc(OC)cc1	5µM*	19%	-6%	u	-5	16%
O=C(c1cc(-c2ccc(Cl)s2)nc2ccccc12)N1CCCC1	4%	1%	32µM*	-3%	1	x
COc1ccccc1C(c1nnnn1C(C)(C)C)N1CCCCCC1 (configuration not stated)	-31%	0%	-1%	1%	1	2%
Cc1ccccc1C(=O)Nc1c(C(=O)Nc2cccc(F)c2)oc2ccccc12	-5%	1%	u	-2%	-7	x
CC(=O)C1=C(c2ccc(Cl)c(Cl)c2)N(C(C)=O)n2c(nnc2-c2ccccc2)S1	13%	x	-2%	-3%	16	x
CCc1ccc2c(c1)C(C)=CC(C)(C)N2	4%	-27%	32µM*	0%	11	5%
CCCC(C(=O)NC1CCCCC1)N(Cc1ccco1)C(=O)CNS(=O)(=O)c1ccccc1 (configuration not stated)	u	5%	0%	-18%	-6	-7%
NCCNC[C@@H]1COC2(CCCCCCCCCCC2)O1	5µM*	17%	x	-29%	-3	-4%
CN1CCN(c2ccc(S(=O)(=O)N3CCCCC3)cc2NC(=O)/C=C/c2ccc(Cl)c([N+](=O)[O-])c2)CC1	u	-5%	-1%	10µM*	-1	u
Cc1ccc(C)c(S(=O)(=O)c2nnn3c2nc(NC2CCCC2)c2sccc23)c1	26%	x	32µM*	-1%	1	x
Cc1cc(-n2c(C)cc(C(=O)CCl)c2C)no1	10µM*	-4%	2%	u	2	-10%
CCOc1ccc(-c2nc3ccc4ccccc4c3c3c2CCCC3)cc1	x	x	x	x	3	x
CCn1nnnc1SCC(=O)N1c2ccccc2Sc2ccccc21	u	8%	-3%	9%	-4	x
COc1ccc2nc(-n3c(O)c(C4=c5ccccc5=NC4=O)[nH]c3=S)sc2c1	-7%	6%	-3%	u	-19	u
COc1cc(/C=C/C(=O)c2c(O)cc(C)oc2=O)cc(OC)c1O	42%	7%	28µM*	-14%	25	6%
N#C/C(=N/O)c1nc(-c2ccc(F)cc2)cs1	20%	-8%	0%	6%	-7	14%
SMILES	GLP1R inv ag	GLP1R ag	ClpP mod	GLP1R cytotox	LDHA inh	p53 reactivator
CCN1CCN(Cc2ccc(NC(=O)c3cc(NC(=O)C(=O)c4c[nH]c5ccccc45)cc(OC)c3)cc2C(F)(F)F)CC1	10µM*	-15%	-9%	u	-2	-16%
O=C(N/N=C/c1ccc(O)cc1)c1ccc(COc2cc(Cl)ccc2Cl)o1	1.4µM*	-4%	31%	-28%	-2	-3%
Cc1cc(C)c2nc(N(CCN(C)C)C(=O)c3ccc(S(=O)(=O)N(C)CC4CCCO4)cc3)sc2c1 (configuration not stated)	10µM*	-6%	0%	5%	0	u
O=C1Nc2ccc(Br)cc2/C1=C/C(=O)c1ccccc1	u	-8%	1%	u	-3	x
CCn1cc2nc(SCc3ccc(C)cc3)n(CCc3ccccc3)c(=O)c2n1	u	x	-2%	-5%	0	x
O=C(c1ccc(F)cc1)c1ccc(OCc2ccc(-c3ccccc3)cc2)cc1	x	x	x	x	3	x
O=C(N/N=C/c1ccncc1)c1sc2ccccc2c1Cl	5%	-3%	-1%	-11%	-2	-1%
CCCCC12CN3CC(C)(CN(C1)C3c1c[nH]c3ccccc13)C2=O (configuration not stated)	u	x	1%	-5%	-2	x
O=S(=O)(c1ccc(Br)cc1)c1nnn2c1nc(NCc1cccs1)c1sccc12	7%	x	28µM*	1%	-3	x
COc1cc(OC)c(OC)cc1CN1CCN(Cc2ccc(SC)cc2)CC1	u	0%	0%	3%	-30*	-4%
COc1ccc(C)cc1-n1nnnc1SCC(=O)N1CCN(CC(=O)N2CCCC2)CC1	x	x	x	x	7	x
N#Cc1cc2c(=O)n3ccccc3nc2n(-c2nnc(SCc3ccccc3Cl)s2)c1=O	-3%	x	5%	55%	-1	x
COc1cc(OC)c(OC)cc1CN(C)C(c1ccccc1)c1nnnn1-c1ccccc1C (configuration not stated)	11µM*	9%	-6%	-6%	9	1%
CCOc1ccc(NC(=O)Cn2c(=O)c3cccn3c3ccccc32)cc1	x	x	x	x	-12	x
Cc1cc(NC(=O)COC(=O)c2n[nH]c3ccccc23)no1	2%	3%	11µM*	40%	-10	-2%
Cc1ccc(-c2cc3nc(-c4ccccc4)cc(N)n3n2)cc1	4%	-11%	25µM*	0%	-6	8%
Cc1ccccc1OCCC(=O)OCC(=O)c1c(N)n(CC(C)C)c(=O)n(C)c1=O	u	-3%	28µM*	-1%	-8	x
CCS(=O)(=O)Nc1c(C(=O)O)[nH]c2ccccc12	17%	0%	22µM*	12%	3	11%
O=S(=O)(c1ccc(Br)s1)N1CCN(CCc2ccccc2)CC1	1%	-3%	1%	2%	-5	-3%

Source: PubChem (National Center for Advancing Translational Sciences (NCATS))
